RTF Ca sens inh: cardiac RTF calcium desensitization; P19429+P45379; IANBD-labeled cardiac RTF, Ca2+ fluorescence; inhibition, % at 7.15 µM; hit rate 0.12% among 340,000; AID 493244;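 active means inhibition above the mean inhibition of all tested compounds plus 3 SD, cut at about 17% in these data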;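 further: assay run at fixed EC70 calcium of 1.6 mM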
C-LANA FP: blocks KSHV LANA C-terminal domain binding to DNA; MBP-C-LANA/FAM-LBS DNA binding, fluorescence polarization; inhibition, % at 9 µM; hit rate 0.078% among 340,000; AID 504423;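 active means highest replicate inhibition at or above 60% at 9 µM, even if other replicates fall short; inactive means all replicates below 60% inhibition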
RTF Ca sens act: cardiac RTF calcium sensitization | AID 493008 | hit rate 0.24% among 340,000 | IANBD-labeled TnC RTF fluorescence at EC20 calcium; 0% EC20 calcium, 100% full calcium | activation, % at 7.2 µM;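 active means activation above the mean over all tested compounds plus 3 SD, cut at about 30% in these data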;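 further: rise in fluorescence read as greater calcium sensitivity of cardiac thin filaments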
Keap1-Nrf2 PPI: inhibitors of human Keap1-Nrf2 protein-protein interaction | Q14145 | Keap1 Kelch-Nrf2 peptide fluorescence polarization, 1536-well | inhibition, % at 9.4 µM | hit rate 0.15% among 340,000 | AID 504523; in the data active means inhibition above about 12%; inconclusive means no clear call, values can overlap the other calls; inactive means below about 7.3%;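 further: human Keap1 Kelch domain with fluorescein labeled Nrf2 9mer peptide probe; higher means more block of Keap1 binding to Nrf2 peptide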
Target sequence (Q14145 whole entry, looked up, the tested form may be a part): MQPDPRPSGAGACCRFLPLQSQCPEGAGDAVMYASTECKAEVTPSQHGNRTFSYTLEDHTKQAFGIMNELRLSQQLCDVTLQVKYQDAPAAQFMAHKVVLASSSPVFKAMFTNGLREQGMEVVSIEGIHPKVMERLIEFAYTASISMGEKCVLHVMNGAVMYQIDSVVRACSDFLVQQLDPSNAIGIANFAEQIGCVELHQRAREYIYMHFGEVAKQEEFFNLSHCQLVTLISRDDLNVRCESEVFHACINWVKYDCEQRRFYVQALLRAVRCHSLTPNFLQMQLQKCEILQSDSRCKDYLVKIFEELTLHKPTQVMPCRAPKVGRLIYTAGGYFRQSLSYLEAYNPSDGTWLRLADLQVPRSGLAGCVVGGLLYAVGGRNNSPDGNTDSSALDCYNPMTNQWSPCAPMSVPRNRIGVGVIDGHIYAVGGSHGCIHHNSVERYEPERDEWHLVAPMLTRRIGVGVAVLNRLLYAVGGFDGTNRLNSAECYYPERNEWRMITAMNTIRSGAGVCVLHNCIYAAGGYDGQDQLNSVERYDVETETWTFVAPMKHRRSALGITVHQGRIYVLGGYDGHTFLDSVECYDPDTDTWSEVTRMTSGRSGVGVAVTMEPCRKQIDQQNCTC
eLon inh: inhibitors of E. coli Lon protease; purified E. coli Lon protease, fluorescence polarization; AID 602123; hit rate 0.42% among 360,000; P0A9M0; inhibition, % at 7.94 µM; in the data active means inhibition above about 13%, passing the limit was not always enough
E coli Lon conf: E. coli Lon inhibition confirmation. shares compounds with eLon inh. purified E. coli Lon, fluorescence polarization. inhibition, % at 7.94 µM. hit rate 31% among 1,400; in the data active means inhibition above about 16%
Each line names hits and unclear results; the compound was inactive in the other large screens (follow-up assays come after a bar, where shown). Sampled rows, rich in hits. Any-hit rate of the full collection: about 0.82%.

COc1cc(NC(=O)c2ccccc2F)ccc1NC(=O)c1cc2ccccc2o1	eLon inh 16.2 | E coli Lon conf inactive
N#Cc1ccccc1NC(=O)COC(=O)c1ccc(F)cc1F	eLon inh 17 | E coli Lon conf inactive
CCOc1ccccc1N(CC)C(=O)c1cc2c(s1)-c1ccccc1S(=O)(=O)C2	none (no result: RTF Ca sens inh, C-LANA FP, RTF Ca sens act, Keap1-Nrf2 PPI)
Cc1cc(C)n2nc(C)c(-c3ccccc3)c2n1	eLon inh 22 | E coli Lon conf inactive
Oc1cc(CNC2CCCCC2)c(O)cc1CNC1CCCCC1	eLon inh 45.2 | E coli Lon conf 17.4
Cc1cc(C(=O)COc2ccccc2C(N)=O)c(C)n1C	none
Cc1ccc(S(=O)(=O)NC(=O)C2(C)CCN2C(=O)c2ccccc2)cc1 (stereo unspecified)	none (no result: RTF Ca sens inh, C-LANA FP, RTF Ca sens act, Keap1-Nrf2 PPI)
CCc1nc2c(OCC(=O)C(C)(C)C)cccn2c1N(C=O)Cc1ccc(OC)cc1	none (no result: RTF Ca sens inh, C-LANA FP, RTF Ca sens act, Keap1-Nrf2 PPI)
CCCCCn1c(=O)[nH]c2cc(C(=O)NCCCN(CC)CC)ccc2c1=O	none
Cc1ccc(SC[C@H](C)CN2CCC(NC(=O)OCc3ccccc3)CCC2=O)cc1 (stereo partly specified)	none (no result: RTF Ca sens inh, C-LANA FP, RTF Ca sens act, Keap1-Nrf2 PPI)
N#CC1=C(N)C2=C(N3CCCCC3)CCCC2C1(C#N)C#N (stereo unspecified)	eLon inh 24 | E coli Lon conf inactive
N#CCC(=O)Nc1ccc(C(=O)Nc2cccc(S(=O)(=O)N3CCCC3)c2)cc1	none (no result: RTF Ca sens inh, C-LANA FP, RTF Ca sens act, Keap1-Nrf2 PPI)
CCCNC(=O)c1ccc2c(=O)c(O)c(-c3ccc(C)cc3)[nH]c2c1	eLon inh 159.8 | E coli Lon conf 141.0
O=C(COC(=O)c1ccc(CN2CCCC2=O)cc1)Nc1ccc(F)cc1	none
CC1(C)Cc2cccc(OCC(O)CN3CCN(c4ccccn4)CC3)c2O1 (stereo unspecified)	none
CCOc1ccc(-n2c(Cc3cc(=O)[nH]c(=O)[nH]3)nnc2SCC)cc1	none
Cc1cc(O)c(C(C)C)cc1NC(=S)Nc1cc(C(C)C)c(O)cc1C	none
Cc1ccc(CNC(=O)c2ccc3c(=O)c(O)c(-c4ccc(C)cc4)[nH]c3c2)cc1	none
COc1ccccc1OCC(O)CO (stereo unspecified)	none
O=C(Cc1c(F)cccc1Cl)Nc1ccccc1-c1ccccc1	eLon inh 20 | E coli Lon conf inactive
CCC(=O)NC(c1cccs1)c1ccc2cccnc2c1O (stereo unspecified)	eLon inh 21 | E coli Lon conf inactive
COc1ccc(CC2(CO)CCN(Cc3cc4ccccc4o3)CC2)cc1	none
CCOc1cccc(-c2ccc3nncn3c2)c1	none (no result: RTF Ca sens inh, C-LANA FP, RTF Ca sens act, Keap1-Nrf2 PPI)
Cc1cc(NC(=O)CSc2cn(CCNC(=O)c3ccccc3)c3ccccc23)no1	eLon inh 19.9 | E coli Lon conf inactive
COc1ccc(Cl)cc1N(CC(=O)Nc1ccccc1C(=O)N1CCCC1)S(C)(=O)=O	eLon inh 18 | E coli Lon conf inactive
COc1ccc(/C=N/c2c(-c3ccco3)nc3ccccn23)cc1OC	Keap1-Nrf2 PPI inconclusive, eLon inh 32 | E coli Lon conf inactive
COCCN(C(=O)C1=COCCO1)c1c(N)n(CC(C)C)c(=O)[nH]c1=O	eLon inh 24 | E coli Lon conf inactive
COc1ccc(C2C=C(c3ccc(Br)cc3)Nc3nc(N4C(=O)CCC4=O)nn32)cc1 (stereo unspecified)	eLon inh 25 | E coli Lon conf inactive
N#Cc1ccc(C(=O)N2CCCCC2c2cc(C(=O)Nc3cccc(C#N)c3)no2)cc1 (stereo unspecified)	none (no result: RTF Ca sens inh, C-LANA FP, RTF Ca sens act, Keap1-Nrf2 PPI)
CC1(C(=O)Nc2cccc(C#N)c2)CCN1C(=O)Cc1ccc(-c2ccccc2)cc1 (stereo unspecified)	none (no result: RTF Ca sens inh, C-LANA FP, RTF Ca sens act, Keap1-Nrf2 PPI)
COCCn1c(SCC(=O)Nc2ccc(F)cc2)nc2c(c1=O)SCC2	none (no result: RTF Ca sens inh, C-LANA FP, RTF Ca sens act, Keap1-Nrf2 PPI)
Cc1ccccc1CN1C(=O)c2ccccc2C1c1nnnn1-c1ccc2c(c1)OCCO2 (stereo unspecified)	none (no result: RTF Ca sens inh, C-LANA FP, RTF Ca sens act, Keap1-Nrf2 PPI)
Cc1c2ccccc2nc2ccccc12	none
Cc1c(N)cccc1N	none
CN1CC=C2C(C#N)=C(N)C(C#N)(C#N)C(c3cccc(Cl)c3Cl)C2C1 (stereo unspecified)	none
COc1cc2[nH]c(=S)nc(NCc3ccccc3)c2cc1OC	none
Cc1[nH]c(=O)[nH]c(=O)c1S(=O)(=O)N1CCN(c2ccccc2F)CC1	eLon inh 43.6 | E coli Lon conf inactive
CC1OC23CCCCC2C(C#N)(C(=N)O3)C1(C#N)C#N (stereo unspecified)	none
Cn1c(O)c(N=NC(=O)CNC(=O)c2cccnc2)c2ccccc21	eLon inh 19 | E coli Lon conf inactive
Cn1c2ccccc2c(=O)c2ccc(NCCc3cccs3)cc21	eLon inh 92 | E coli Lon conf 23
CCN(CC)CCOc1nc(C)nc2c1oc1ccccc12	none
CCOC(=O)N1CCN(CC(=O)c2ccc(O)cc2O)CC1	eLon inh 25 | E coli Lon conf 29
O=c1[nH]c(-[n+]2ccc3ccccc3c2)c(/C=N/N=C(\[O-])c2ccccc2)s1	eLon inh 43 | E coli Lon conf inactive
O=C1N=C(N2CCOCC2)S/C1=C/c1ccc(-c2ccccc2Cl)o1	none
Clc1ccccc1N=Nc1ccccn1	Keap1-Nrf2 PPI 14, eLon inh active | E coli Lon conf inactive
COc1ccc(CCNC(=O)c2ccc3c(c2)N(Cc2ccc(F)cc2)CCS3)c(OC)c1	eLon inh 18 | E coli Lon conf inactive
F[B-](F)(F)c1cncc2ccccc12	eLon inh 42 | E coli Lon conf 38
O=c1[nH]c(=S)c2[nH]c(=S)n(-c3ccccc3)c2[nH]1	none (no result: C-LANA FP)
CC(C)C[C@H]1CNC(=S)N1CC1CCN(CCCCc2ccccc2)CC1	none
O=C(c1ccccc1)c1c2c(cc3sc4ccccc4[n+]13)-c1cccc3cccc-2c13	eLon inh active | E coli Lon conf active
CCCCn1c(=NC(=O)c2cccnc2)c(C#N)cc2c(=O)n3cccc(C)c3nc21	eLon inh 24 | E coli Lon conf inactive
Cc1cn([C@H]2C[C@H](O)[C@@H](CNCc3ccc(-c4cc(Cl)ccc4C(F)(F)F)o3)O2)c(=O)[nH]c1=O	none (no result: RTF Ca sens inh, C-LANA FP, RTF Ca sens act, Keap1-Nrf2 PPI)
CC1CN(C2CCCCC2)C(=O)NC1=O (stereo unspecified)	none
O=C(c1cn(CC(=O)N2CCCC2)c2ccccc12)C1CCCCC1	none
CC1(C(=O)NS(=O)(=O)c2ccc(C#N)cc2)CCN1C(=O)Cc1cc(F)ccc1F (stereo unspecified)	none (no result: RTF Ca sens inh, C-LANA FP, RTF Ca sens act, Keap1-Nrf2 PPI)
Cc1cc(C(=O)COc2cccc3cccnc23)c(C)n1C	RTF Ca sens act 53, Keap1-Nrf2 PPI 24, eLon inh 71 | E coli Lon conf inactive
COc1ccc2c(c1O)Cc1ccccc1C2=O	eLon inh 34 | E coli Lon conf 22
